Where “and” joins values, the source holds several entries; their conditions need not be identical. Equal values may be shown once. Among all 370,000 compounds or so, about 3,700 (1%) were called active.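 The calls were made as follows: active = activation above the mean over all tested compounds plus 3 SD (cut at about 0.9% in these data); inactive = the rest.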 Shown is part of a subset that was picked to be rich in actives. Some structures have more than one record in an assay (separate samples or runs), and their calls can disagree.
The molecules below were run on Nuclear hormone receptor DAF-12 (Strongyloides stercoralis) (assay: ssDAF-12 driven luciferase reporter activation – cell-based, luminescence, HEK293, GRIP1 co-expression, lit1-tk-luc, primary screen (AID 652126;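 also: 0% = DMSO-only wells and 100% = 3 µM delta7-dafachronic acid wells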)). Conditions: HEK293 ssDAF-12/GRIP1 lit1-tk-luc reporter, at 6.8 µM, stronger effect = higher value, % of 3 µM dafachronic acid response.
With `O=C(OCC#CCSc1nnc(-c2ccco2)o1)c1ccc(F)cc1` the activation was -0.22% (inactive).
In the case of `CCN(CC)S(=O)(=O)c1ccc(NC(=O)c2cccnc2Cl)c(NC(=O)c2cccnc2Cl)c1`, the activation is reported as -0.9% (inactive).
`CCC(=O)/C(=C(/O)c1ccccc1)c1nc2ccccc2[nH]1` was tested, and the activation was 0.91% (active).
`CCCC[C@H]1C2CC(OC(=O)NCc3ccccc3)C(C2)[C@H]2CCCCN21` (some centres undefined) was tested, and the activation was -1.06% (inactive).
For `COc1ccc(NC(=S)N2N=CCC2c2ccccc2)cc1` (centres undefined), the activation was 0.28% (inactive).
For `Cc1cc(S(=O)(=O)NCc2ccccn2)c(Cl)cc1Cl`, the activation was -1.84% (inactive).
With `CN(C)/C=C1\C=C(c2ccccc2)OC1=O` the activation was -0.4% (inactive).
With `CCN(CCNC(=O)C1=C(C)C(=O)OC12CCC(C)CC2)c1ccccc1` (centres undefined) the activation was 3.96% (active).
`CCN(CC)S(=O)(=O)c1ccc(NC(=O)c2cnc(C)cn2)cc1` was tested, and the activation was 1.35% (active).
With `COc1ccc2c(c1)c(C(=O)N/N=C/c1cccs1)c(C)n2C` the activation was 1.69% (active).
`CCOC(=O)[C@]12CCCC=C1N(CCCOC)C(=O)[C@@H]2CC(=O)N1CCOCC1` was tested, and the activation was -1.03% (inactive).
`COc1cccc(/C=C2\CC3(OC(C)=O)CCCN2C3)c1` (centres undefined) was tested, and the activation was -1.47% (inactive).
In the case of `CC(C)C(=O)Nc1c(C(=O)c2ccc(F)cc2)oc2ccccc12`, the activation is reported as -0.79% (inactive).
For `Cn1c(=O)c(Sc2ccc(Cl)cc2)c(O)c2ccccc21`, the activation was 0.04% (inactive).
For `Cc1cc(N)n2nc(-c3ccc(C(C)(C)C)cc3)cc2n1`, the activation was 2.97% (active).
With `CCN(CCCNC(=O)C1CCN(S(=O)(=O)c2cnc[nH]2)CC1)c1ccccc1` the activation was -1.52% (inactive).
In the case of `CC(CCN1CCC(C(O)(c2ccccc2)c2ccccc2)CC1)Oc1ccc([N+](=O)[O-])cc1Cl` (centres undefined), the activation is reported as -0.24% (inactive).
With `COC(=O)c1cc(S(=O)(=O)N2CCN(C(=O)C3CCCO3)CC2)cn1C` (centres undefined) the activation was -1.3% (inactive).
`C=CCn1c(SCC(=O)/C(C#N)=C(\C)N)nc2sc(C)c(C)c2c1=O` was tested, and the activation was -1.37% (inactive).
For `Cc1ccc(OCc2nnc(SC3CCc4ccccc4C3=O)n2C)cc1` (centres undefined), the activation was -0.36% (inactive).
With `COCc1ccc(C(=O)N2CCc3c([nH]c4ccccc34)C2c2ccccn2)s1` (centres undefined) the activation was -2.05% (inactive).
With `CSc1nc2nc3c(c(=O)n2[nH]1)CCC3` the activation was -1.17% (inactive).
`COC(=O)C[C@H]1CC[C@H]2[C@H](COc3ccc(NC(=O)C4CC4)cc3C(=O)N2C)O1` was tested, and the activation was -1.49% (inactive).
`CCc1ccc(NC(=O)N2CCc3ccccc3C2)cc1` was tested, and the activation was 1.53% (active).
In the case of `COc1ccc(Cn2ccc3ccc(-c4ccc5ccn(Cc6ccccc6C)c5c4)cc32)cc1`, the activation is reported as -0.43% (inactive).
For `Brc1ccc(-c2noc(-c3ccccc3)n2)o1`, the activation was 1.12% (active).
For `N#CC(=C1SC=CS1)c1nc(-c2ccccc2)cs1`, the activation was 0.19% (inactive).
`Cc1ccc(CCNC(=O)c2ccc3nc4ccccc4c(=O)n3c2)cc1` was tested, and the activation was -1.47% (inactive).
For `OC(COc1ccc2ccccc2c1)CN1CCOCC1` (centres undefined), the activation was 0.96% (active) and -0.96% (inactive).
In the case of `C=CCN1C(=O)[C@@H](CC(=O)NCCCCc2ccccc2)[C@]2(C(=O)OCC)CCCCC/C=C/12`, the activation is reported as -1.06% (inactive).
In the case of `COc1ccc(Cl)cc1NC(=O)C(C)N1CCc2ccccc21` (centres undefined), the activation is reported as -1.48% (inactive).
In the case of `C/C(=N\NC(=S)NC1CCCCC1)c1ccc(C)o1`, the activation is reported as -2.41% (inactive).
With `COc1ccc(C2CC(=O)n3c(nc4ccccc43)S2)cc1OC` (centres undefined) the activation was -1.19% (inactive).
For `O=S1(=O)c2c(cccc2N2CC[C@H](O)C2)O[C@@H]2CCN1C2`, the activation was -0.61% (inactive).
`COC(=O)c1c(NC(=O)COC(=O)[C@@H](NS(=O)(=O)c2ccccc2)C(C)C)sc2c1CCC2` was tested, and the activation was -1.44% (inactive).
In the case of `COc1ccc(C(=O)Nc2ccnn2C2CCN(Cc3ccncc3)CC2)cc1`, the activation is reported as -0.78% (inactive).
`O=C(N1CCOCC1)N1CC[C@H]2[C@H](CCCN2Cc2ccc(F)cc2)C1` was tested, and the activation was -1.48% (inactive).
With `O=S(=O)(NC1CCCCC1)c1ccc(F)c2ccccc12` the activation was -1.61% (inactive).
`COc1ccc(C#CCNCc2ccc(OC)cc2OC)cc1` was tested, and the activation was -1.38% (inactive).
In the case of `Oc1cccc2ccc(/C=C/c3ccc(Br)s3)nc12`, the activation is reported as 1.49% (active).
`Cc1ccc(-c2nnc(-n3nnc4ccccc43)c3ccccc23)cc1` was tested, and the activation was -1.26% (inactive).
In the case of `C=CCn1c(=O)c(C(=O)Nc2ncccc2O)c(O)c2ccccc21`, the activation is reported as -0.42% (inactive).
For `CCCCn1c(SCC(=O)NCC2CCCO2)nc2ccc(N3CCOCC3)cc2c1=O` (centres undefined), the activation was -1.75% (inactive).
With `CCOC(=O)[C@@]12CCC3=C1N(CCC3)C(=O)[C@H](CC(=O)N1CCN(C(=O)c3ccco3)CC1)C2` the activation was -0.8% (inactive).
`Cc1ccccc1OCc1nnc(SCC(=O)N2c3ccccc3Sc3ccc(Cl)cc32)o1` was tested, and the activation was -1.28% (inactive).
In the case of `Cc1ccc2nc(SCc3nnc(-c4ccccc4[N+](=O)[O-])o3)c(C#N)cc2c1`, the activation is reported as -1.27% (inactive).
`Cc1ccc(-n2c(COc3ccccc3)nnc2SCC(=O)Nc2ccc3c(c2)OCCO3)cc1` was tested, and the activation was -1.43% (inactive).
In the case of `COC(=O)[C@]12C[C@H](CC(=O)NCCc3ccccc3OC)C(=O)N(Cc3ccco3)C1=C[C@H](C(C)C)O[C@@H]2C1CC1`, the activation is reported as -1.3% (inactive).
`COC(=O)c1cc(S(=O)(=O)N2CCN(c3ccccc3C)CC2)cn1C` was tested, and the activation was -1.46% (inactive).
`Cc1cc(C)nc(Nc2n[nH]c(-c3ccccc3N)n2)n1` was tested, and the activation was 1.05% (active).
In the case of `CCSC1=C(C#N)C(=O)n2c1cc1c2CCCC1`, the activation is reported as -0.32% (inactive).
For `COC(=O)C12C=C3CC(c4ccccc4)=C3C(=O)N1Cc1[nH]c3ccccc3c1C2` (centres undefined), the activation was -1.07% (inactive).
For `Cc1cc(C)nc(NC(=S)N2CCN(c3ccc(C(F)(F)F)cn3)CC2)c1`, the activation was -1.63% (inactive).
For `O=C(CNC(=O)c1ccccc1)OC(C(=O)Nc1cc([N+](=O)[O-])ccc1F)c1ccccc1` (centres undefined), the activation was -2.1% (inactive).
For `CN(CCc1ccccc1)C(=O)Cn1nc(-c2ccccc2)ccc1=O`, the activation was -0.4% (inactive).
In the case of `Cc1ccc(S(=O)(=O)C(C#N)c2nc3ccccc3nc2N2CCCC2)cc1C` (centres undefined), the activation is reported as -0.41% (inactive).
For `Cc1ccnc(-n2sc3ccccc3c2=O)n1`, the activation was 0.16% (inactive).
In the case of `COC(=O)C(NC(C)=O)(Nc1nc2c(s1)CCCC2)C(F)(F)F` (centres undefined), the activation is reported as -0.86% (inactive).
`COP(=O)(O)CNC(=O)OCc1ccccc1` was tested, and the activation was -0.73% (inactive).
`O=C(COc1ccccc1Cl)Nc1ccc(C(=O)c2ccc(C(=O)O)cc2)cc1` was tested, and the activation was -1.01% (inactive).
For `CC(=O)OCCN1CCCC12CCC(c1ccccc1)CC2` (centres undefined), the activation was -0.84% (inactive).
With `NC(=O)c1c(Nc2nc3c(F)cccc3s2)sc2c1CCCC2` the activation was 1.29% (active).
In the case of `O=c1[nH]c(CCl)nc2cc(-c3ccc(Cl)cc3)sc12`, the activation is reported as 1.53% (active).
In the case of `Cn1c(NCc2cccnc2)nc2cc(-c3ccc(F)cc3)sc2c1=O`, the activation is reported as -1.06% (inactive).
For `O=C(NC1CCCCN(Cc2cccc(C(F)(F)F)c2)C1=O)c1ccccc1I` (centres undefined), the activation was -1.74% (inactive).
In the case of `Cc1cccc(N2CCN(C(=O)C3CCN(S(=O)(=O)c4cnc[nH]4)CC3)CC2)c1C`, the activation is reported as -0.57% (inactive).
With `Brc1ccc2nc(-c3ccccc3)c(Cc3ccccc3)n2c1` the activation was -0.45% (inactive).
With `O=C(CSc1nnc(-c2ccccn2)n1-c1ccccc1)Nc1ccc2cn[nH]c2c1` the activation was -0.07% (inactive).
`Cc1cc(NS(=O)(=O)c2ccc(NC(=O)CSc3nnc(SCc4ccc(F)cc4)s3)cc2)nc(C)n1` was tested, and the activation was -1.33% (inactive).
In the case of `O=C(O)c1n[nH]nc1-c1ccccc1`, the activation is reported as -1.32% (inactive).
In the case of `COc1ccccc1-c1nnc(NC(=O)c2cccc(N3C(=O)CCC3=O)c2)o1`, the activation is reported as 1.57% (active).
For `C=CS(=O)(=O)N(Cc1nnn(Cc2ccccc2)c1Br)[C@H](C(=O)OC)C(C)C`, the activation was -1.75% (inactive).
`O=C(O)c1ccc([N+](=O)[O-])cc1Sc1ccsc1` was tested, and the activation was -1.44% (inactive).
For `Fc1ccc2cnc(-c3ccccc3)cc2c1`, the activation was 0.89% (inactive).
In the case of `CC(C)C(C#CC1CC1)N(Cc1ccc2c(c1)OCO2)C(N)=NC(=O)/C=C/c1cccc(C(F)(F)F)c1` (centres undefined), the activation is reported as -1.84% (inactive).
In the case of `Cc1cccc(-n2cnc(C(=O)NNC(=S)Nc3ccccc3)c2)n1`, the activation is reported as -1.77% (inactive).
In the case of `CCC(=O)Nc1ccc2nn(-c3ccc(F)cc3)nc2c1`, the activation is reported as 1.14% (active).
`COc1ccccc1S(=O)(=O)NCc1ccc(C(=O)N(C)Cc2ccc(F)cc2)cc1` was tested, and the activation was -1.02% (inactive).
With `COc1cccc(CNC(=O)C2CCCN(c3nc4ccccc4o3)C2)c1OC` (centres undefined) the activation was 1.04% (active).
`CCCCC(=O)N[C@@H]1CC[C@@]23CCCN2C(=O)CCC[C@H]3[C@H]1C` was tested, and the activation was -1.42% (inactive).
With `COc1ccc(OC)c(S(=O)(=O)NCCC(C)C)c1` the activation was 1.47% (active).
`CCc1ccc(-c2nnn(Cc3nc4ccccc4s3)n2)cc1` was tested, and the activation was -0.71% (inactive).
In the case of `Cc1ccc2cc(/C=N/Nc3ccc(C(=O)O)cc3)c(Cl)nc2c1`, the activation is reported as 0.95% (active).
With `Cc1c(NC(=O)CN(C)CC(=O)Nc2ccc(F)c(F)c2F)c(=O)n(-c2ccccc2)n1C` the activation was -0.43% (inactive).
With `Cc1cc(OCc2cc(C(=O)NCc3cc(C(C)C)no3)no2)cc(C)c1Cl` the activation was 1.55% (active).
`COc1ccc(N(CC(=O)N/N=C/c2cccs2)S(=O)(=O)c2ccc(OC)c(OC)c2)cc1` was tested, and the activation was -1.66% (inactive).
With `Cc1[nH]nc(-c2ccc(OCc3cnn(-c4ccccc4)c3)cc2O)c1Oc1ccc(Cl)cc1` the activation was -0.99% (inactive).
With `CN1C[C@]2(C=C3CCCCC3n3c(=O)n(-c4ccccc4)c(=O)n32)N=C1NC(=O)c1ccccc1` (some centres undefined) the activation was 0.04% (inactive).
With `COC(=O)[C@H](C(C)C)N(CCc1cn(Cc2ccccc2)nn1)S(=O)(=O)c1ccc(F)cc1Br` the activation was -1.33% (inactive).

Reference: PubChem BioAssay AID652126 (The Scripps Research Institute Molecular Screening Center, 2013)
